An excerpt weighted towards active compounds, which were near 18% of everything screened.
HepG2 viability: HepG2 cytotoxicity, counter-screen for TGF-b inhibitors; HepG2 CAGA-GFP viability, ATP luminescence, 18 h; Potency, µM (top dose mostly 46.1 µM), for the others: at the top dose activity change, negative = cytotoxicity, hits mostly cytotoxic; 410,000 compounds, 0.76% hits; note: potency is the fitted concentration of half-maximal effect
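CellTiter-Glo luminescence gave cytotoxicity after 18 hours at 37 degrees C. The cells were HepG2 CAGA-GFP in 1% FBS DMEM, stimulated with 500 pg/mL TGF-beta after compound addition. %Activity was normalised to no-cell wells (complete cell-killing) and DMSO (no toxicity), and curves were fitted and classified.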
DT40 TDP1 no CPT: qHTS for Inhibitors of human tyrosyl-DNA phosphodiesterase 1 (TDP1): qHTS in cells in absence of CPT. DT40 Tdp1-/- hTDP1 cells, no CPT, ATP luminescence, 48 h. Potency, µM (highest dose often 46.2 µM), for the others: top-dose activity change, negative = growth inhibition, usual class: inhibitors. 420,000 compounds, 15% hits; note: potency is the fitted concentration of half-maximal effect; % is set by controls: 0 for no effect and ±100 for the full control effect; nearly all actives have a fitted effect of over 55% in size
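No-CPT arm: Tdp1-/-;hTDP1 DT40 cells (400/well) plus compounds, incubated ≥48 hr at 37 °C. Readout CellTiter-Glo luminescence.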
TDP1 cell CPT: DT40-hTDP1 cell growth loss with CPT; 420,000 compounds, 12% hits; Potency, µM (highest dose often 46.2 µM), for inactives: top-dose activity change, negative = growth inhibition, usual class: inhibitors; AID 686979; chicken DT40 Tdp1-/-;hTDP1 cells + 20 nM CPT, ATP luminescence, 48 h; note: potency is the fitted concentration of half-maximal effect; % is set by controls: 0 for no effect and ±100 for the full control effect; nearly all actives have a fitted effect of over 55% in size
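Cell growth measured by CellTiter-Glo luminescence after a minimum 48 h, 37 C compound exposure with 20 nM CPT in Tdp1-knockout DT40 cells stably expressing hTDP1, seeded 400/well; qHTS titration format.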
TGFb inhibitor: TGF-b pathway inhibition | HepG2 CAGA-GFP TGF-b/SMAD3 reporter, GFP fluorescence, 18 h; TGF-beta stimulated, 500 pg/mL final | Potency, µM (highest dose often 46.1 µM), for inactives: at the top dose activity, negative = inhibition, hits mostly inhibitors | 410,000 compounds, 1.2% hits | AID 588855; note: potency is the fitted concentration of half-maximal effect; % is set by controls: 0 for no effect and ±100 for the full control effect; nearly all actives have a fitted effect of over 65% in size
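Using HEPG2 CAGA-GFP reporter cells at 1000 cells/well, we pinned test compounds, stimulated with recombinant TGF-beta (500 pg/mL final) and measured total well GFP after 18 h.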
TDP1 block: TDP1 (human) enzyme inhibition. Q9NUW8. recombinant TDP1, AlphaScreen DNA substrate cleavage. Potency, µM (highest dose often 130 µM), for the others: top-dose activity change, negative = inhibition, hits mostly inhibitors. 350,000 compounds, 0.28% hits. AID 485290; note: potency is the fitted concentration of half-maximal effect; % is set by controls: 0 for no effect and ±100 for the full control effect; nearly all actives have a fitted effect of over 40% in size
Target sequence (Q9NUW8 whole entry, looked up): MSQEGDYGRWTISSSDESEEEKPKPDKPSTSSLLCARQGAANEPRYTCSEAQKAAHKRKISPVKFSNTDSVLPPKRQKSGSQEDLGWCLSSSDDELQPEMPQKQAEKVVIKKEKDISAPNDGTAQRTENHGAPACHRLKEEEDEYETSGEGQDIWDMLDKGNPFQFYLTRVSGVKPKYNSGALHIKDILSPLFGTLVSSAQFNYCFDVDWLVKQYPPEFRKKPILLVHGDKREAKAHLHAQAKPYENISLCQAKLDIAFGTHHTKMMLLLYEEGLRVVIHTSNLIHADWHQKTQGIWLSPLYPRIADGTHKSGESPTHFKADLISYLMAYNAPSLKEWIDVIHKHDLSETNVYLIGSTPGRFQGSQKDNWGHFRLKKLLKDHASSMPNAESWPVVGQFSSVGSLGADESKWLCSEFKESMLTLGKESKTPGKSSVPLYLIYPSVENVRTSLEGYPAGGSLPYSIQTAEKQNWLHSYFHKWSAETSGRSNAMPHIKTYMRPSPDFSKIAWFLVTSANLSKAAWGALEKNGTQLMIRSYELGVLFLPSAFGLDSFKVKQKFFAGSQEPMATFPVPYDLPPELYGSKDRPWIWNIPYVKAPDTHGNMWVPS
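Steps: enzyme plus compound, 15 min RT; add biotin/phosphotyrosine-FITC oligonucleotide (15 nM final), react 5 min; add donor/acceptor beads (10 ug/ml final), 10 min; read AlphaScreen. Tdp1 at 1 nM final.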
IL1B secr inh: inhibitors of inflammasome signaling (IL-1 beta secretion); THP-1 LPS/ATP IL-1B secretion, AlphaLISA, 16 h; stronger effect = lower value; activity change, % at 57.5 µM; 360,000 compounds, 4.7% hits; in the data active = activity change below about -50%; inconclusive = mostly about -30% to -49%; note: % is set by controls: 0 for no effect and ±100 for the full control effect
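THP-1 cells pretreated 1 hr with compounds (up to 57.5 uM final), then stimulated with LPS (250 ng/mL final) plus ATP (1.25 mM final); secreted IL-1B measured by AlphaLISA after 16 hr, decreased signal indicating inhibition.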
* = called active by the depositor; ? = inconclusive; / = no result shown; [ ] = dose if it differs, or a comment. Unless noted, calls come from the whole dose curve; as a rule, active = well fitted curve in the direction sought with a large enough effect; inconclusive = small, poorly fitted or top-dose-only effect, or another doubt; inactive = no such curve, though single readings can be large; an effect the other way counts as inactive or inconclusive.

SMILES	HepG2 viability	DT40 TDP1 no CPT	TDP1 cell CPT	TGFb inhibitor	TDP1 block	IL1B secr inh
Cc1nn(-c2ccc(F)cc2)c(Cl)c1/C=C(/CC(=O)O)c1nc2ccccc2s1	0.8%	5.3%	3.9%	13.1%	/	27.3
CC(C)Oc1ccc(C(=O)N2CC(=O)Nc3ccc(F)cc3C2c2ccc(F)cc2)cc1 (centres undefined)	-75.2%	?	?	-14.2%	8.8%	/
NC(=O)c1cc(Br)cc(C2CCCCC2)c1O	-52.9%	-21.2%	7.8%	?	-3.8%	-55.7*
COc1cccc(C(O)c2nc(-c3ccc(N(C)C)cc3)cs2)c1 (centres undefined)	-20.8%	16.4µM*	23.1µM*	5.0%	/	28.1
CCN(CC(=O)Nc1c(F)cccc1F)C(=O)C1CC1C (centres undefined)	4.7%	-25.8%	3.9%	-22.8%	-0.4%	-7.6
CC1CCN(S(=O)(=O)c2cn(CC(=O)Nc3cccc(C(F)(F)F)c3)c(=O)c3ccccc23)CC1	-31.9%	?	-41.3%	12.6µM*	7.5%	/
CC(C)(C)C1CCc2c(sc(NC(=O)c3ccco3)c2C(N)=O)C1 (centres undefined)	-43.0%	?	?	0.0%	-3.3%	-22.2
O=C(NCCc1c[nH]c2ccccc12)C(=O)NCC(c1ccco1)N1CCN(c2ccccc2F)CC1 (centres undefined)	-40.8%	23.1µM*	?	0.0%	5.8%	-2.2
O=c1cc(-c2ccccc2Cl)oc2c([N+](=O)[O-])ccc(O)c12	/	/	/	/	-1.0%	/
CC(C)c1nc2sc3c(NCc4ccccc4)ncnc3c2c2c1COC(C)(C)C2	-5.9%	?	9.2µM*	4.3%	4.0%	?
O=C(c1cccc(F)c1)N(Cc1cc2cc3c(cc2nc1N1CCOCC1)CCC3)CC1CCCO1 (centres undefined)	/	-0.9%	7.9%[9.04 µM]	/	/	/
Cc1ccc2nc(NCc3ccccc3)[nH]c2c1	-30.2%	4.61µM*	4.11µM*	-17.2%	0.0%	-72.7*
c1ccc(-c2ccc3c(c2)NCCN3)cc1	-16.2%	?	?	-13.4%	/	-75.1*
CCCOc1cccn2c(N(C)C(=O)c3ccccc3F)c(CC)nc12	-38.0%	?	?	?	/	46.6
Cc1cc([N+](=O)[O-])ccc1NCc1ccc2ccccc2c1	-7.3%	18.4µM*	?	20µM*	6.4%	0.0
COc1cccc(S(=O)(=O)NCc2ccc3c(c2)OCO3)c1	-20.6%	-18.5%	-21.8%	2.0%	6.6%	-6.2
Cc1cccc(C)c1OCCn1c(C2CC(=O)N(c3cccc(Cl)c3)C2)nc2ccccc21 (centres undefined)	15.6%	13µM*	16.4µM*	-5.9%	-5.1%	/
COc1cccc(CNC(=O)COc2cc(=O)n(C)c3ccccc23)c1	-9.1%	-18.5%	-26.2%	3.7%	0.0%	/
CCC(C)c1cc([N+](=O)[O-])cc([N+](=O)[O-])c1OC(C)=O (centres undefined)	/	/	/	/	6.2%	/
COc1ccc(CNC(=O)c2sc(=O)n(Cc3cc(Cl)ccc3OC)c2C)cc1	-0.8%	16.4µM*	?	-22.9%	/	-18.8
OCCC1CN(Cc2ccccc2OC2CCCC2)CCN1Cc1ccsc1 (centres undefined)	-35.2%	14.6µM*	?	?	-2.4%	-5.9
CCOC(=O)c1cnc(-n2nc(C)cc2C)nc1Nc1ccc(N(C)C)cc1	-18.0%	1.84µM*	1.3µM*	-3.5%	4.9%	-4.8
O=S1(=O)CCN(Cc2cccnc2)CC1	-0.5%	18.8%	0.8%	-6.1%	/	10.8
CCN1C(=O)[C@@H]2[C@@H](c3ccc(-c4ccc5c(c4)OCO5)cc3)N3CCCC[C@@]3(C(=O)OC)[C@@H]2C1=O	-24.2%	20.6µM*	14.6µM*	1.6%	6.6%	-2.6
Cc1cc(N2CCN(C)CC2)ccc1NC(=O)c1ccc(-c2ccc(Cl)cc2)o1	11.2µM*	?	?	?	1.4%	?
SMILES	HepG2 viability	DT40 TDP1 no CPT	TDP1 cell CPT	TGFb inhibitor	TDP1 block	IL1B secr inh
O=C1Nc2ccccc2-c2nnnn2C1N1CCC(Cc2ccccc2)CC1 (centres undefined)	/	18.4µM*	?	/	/	11.7
CCOc1cc(CNC(=O)c2cc(-c3ccc(Cl)s3)nc3ccccc23)ccc1OC	-15.9%	?	?	-2.7%	-0.9%	/
N#C/C(=C1/SCC(c2ccccc2Cl)S1)n1ccnc1 (centres undefined)	/	/	/	/	6.4%	/
C=C1CCC[C@]2(C)C[C@H]3OC(=O)C(CNC(C)CC)[C@H]3CC12 (some centres undefined)	-61.3%	?	?	?	/	-96.2*
Cc1cc2c(c(-c3cnccn3)c1)OC(CNC(=O)c1ccccc1C(F)(F)F)C2 (centres undefined)	/	-10.0%	-2.7%	/	/	/
COc1ccc(Cl)cc1NC(=O)c1sc(-n2nc(C)c(Cc3ccccc3)c2C)nc1C	4.3%	?	-14.3%	-28.6%	/	/
O=S(=O)(c1cccs1)N1CN(Cc2ccc(Cl)cc2)c2nc3ccccc3nc21	-3.9%	?	?	-5.7%	1.0%	-22.0
CCOc1ccc(-n2c(=O)c3c4c(sc3n(CC(=O)NC(C)CC)c2=O)CCC4)cc1 (centres undefined)	1.3%	-14.6%	18.1%	5.8%	0.0%	/
COC(=O)c1cc2oc(C)cc2n1Cc1cc(C)ccc1C	115.9%	?	?	128.0%	1.0%	/
CC(=O)c1ccc(N2CCN(C(=O)C3CCN(S(=O)(=O)c4cccc5nonc45)CC3)CC2)cc1	3.6%	23.1µM*	?	-21.0%	-2.5%	/
CC(C)C(=O)N1CCCC1(C)C(=O)NCc1ccccn1 (centres undefined)	1.2%	30.6%	-18.3%	-5.6%	/	49.1
